Most compounds without a hit are left out; they make up all but 9.3% or so of the library.
FMDV inh: High Throughput Screening for Foot and Mouth Disease Virus Antivirals | FMDV antiviral cell-based qHTS | Potency, µM (titrated, usually from 57.9 µM), without a hit: top-dose activity change, negative = inhibition, hits mostly inhibitors | actives 1.2% (n = 410,000) | AID 1159524, 2015; calls by dose curve; tested in HEK293T cells; also: read-out not given here; potency is read from the fitted curve at half-maximal effect; nearly all actives have a fitted effect of over 45% in size
HCMV antiviral: qHTS Assay for inhibitors of the human cytomegalovirus (HCMV); HFF cells, HCMV-luciferase reporter, 72 h; active compounds read low; activity change, negative = inhibition, % at 57.5 µM; actives 4.5% (n = 410,000); AID 1259415, 2018; in the data active = activity change below about -60%; inconclusive = no clear call, values can overlap the other calls; inactive = above about -39%
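Cell-based, HFFs, 1000 cells/well, 16 h 37C; cpds in DMSO + HCMV-luc, MOI 1 PFU/cell; 72 h 37C; OneGlo luminescence after 5 min RT; norm. to buffer vs Salinomycin 10uM.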
VACV mCherry inh: qHTS for Stage-Specific Inhibitors of Vaccinia Orthopoxvirus: mCherry Reporter Primary qHTS; Vaccinia virus mCherry reporter infection, fluorescence; AID 720579, 2013; Potency, µM (top dose mostly 36.5 µM), for inactives: at the top dose activity change, negative = inhibition, most hits filed as inhibitors; actives 0.63% (n = 310,000); calls by dose curve; tested in A549 cells; also: potency is read from the fitted curve at half-maximal effect; nearly all actives have a fitted effect of over 35% in size
Sm TGR inh: qHTS Assay for the Inhibitors of Schistosoma Mansoni Peroxiredoxins; Schistosoma mansoni thioredoxin glutathione reductase (TGR), Q962Y6; purified TGR, DTNB reduction, TNB absorbance 405 nm; Potency, µM (titrated, usually from 114 µM), for inactives: at the highest dose activity change, negative = inhibition, most hits filed as inhibitors; actives 3% (n = 360,000); also: potency is read from the fitted curve at half-maximal effect; nearly all actives have a fitted effect of over 60% in size
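TGR 20 nM + NADPH 100 uM (dispensed conc.), cpd preinc 15 min RT; start with NADPH (500 uM addition) then DTNB (15 mM addition). Kinetic TNB absorbance, 405 nm filter. Four-parameter Hill fit across titration.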
HCV inh: qHTS Assay for Inhibitors of Hepatitis C Virus (HCV). Potency, µM (doses to about 41.8 µM), inactives show at the highest dose activity change, negative = inhibition, actives largely listed as inhibitors. actives 3.4% (n = 340,000). Huh7.5.1 HCVcc-Cre infection, luciferase reporter, 44 h; also: potency is read from the fitted curve at half-maximal effect
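A cell-based infection assay in which seeded cells (1,000 per well) receive test compound after 4 h, are inoculated with HCVcc-Cre at approximately 0.5 moi, and are incubated 44 h before luminescence detection.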
Vaccinia Venus: qHTS for Stage-Specific Inhibitors of Vaccinia Orthopoxvirus: Venus Reporter Primary qHTS. Potency, µM (titrated, usually from 36.5 µM), for the others: at the highest dose activity change, negative = inhibition, most hits filed as inhibitors. actives 0.46% (n = 330,000). Vaccinia virus Venus reporter expression, fluorescence; calls by dose curve; tested in A549 cells; also: potency is read from the fitted curve at half-maximal effect; nearly all actives have a fitted effect of over 30% in size
An asterisk follows results filed as active; i = inactive; ? = inconclusive; · = not tested or not shown; [ ] = remark or other dose. Unless noted, calls follow the shape of the dose curve; as a rule, active = well fitted curve in the direction sought with a large enough effect; inconclusive = small, poorly fitted or top-dose-only effect, or another doubt; inactive = no such curve, though single readings can be large; an effect the other way counts as inactive or inconclusive. % is scaled to controls: 0 for no effect and ±100 for the full control effect.

SMILES	FMDV inh	HCMV antiviral	VACV mCherry inh	Sm TGR inh	HCV inh	Vaccinia Venus
O=C(Nc1cc2c3c(c1)CC(=O)N3CCC2)c1c(F)cccc1F	0%	-26	-7%	-9%	?	-16%
CCCOc1ccc(C(C)=O)cc1CN1CCOCC1	-17%	-11	-14%	-15%	13%	-6%
Cc1ccc2[nH]cc(CCNC(=O)c3ccco3)c2c1	0%	40	-28%	-10%	5%	-4%
C=C(C)CNC(=S)Nc1cccc(S(=O)(=O)NC2=NCCC2)c1	36%	-34	i	56µM*	0%	-15%
CC1=CC(C)(C)n2c(O)c(C3=NC(=S)NC3=O)c3cc(OC(=O)c4cccc5ccccc45)cc1c32	?	-72*	-13%	9%	?	0%
CCN1CCN(c2c(Cl)cccc2NC(=O)c2ccc3c(c2)OCCO3)CC1	-19%	1	·	1%	?	·
CC[N+](C)(C(=O)O)/C(=C\c1ccccc1)c1ccnc2ccccc12 (configuration not stated)	·	·	-19%	·	·	29%
S=C(NCC1(c2ccccc2)CCCC1)Nc1ccccc1	0%	-97*	·	-7%	10µM*	·
Cc1ccc(/C=C/C(=O)NCCc2cccc(Cl)c2)o1	5%	-13	i	2.5µM*	-11%	-12%
CCC(=O)N1N=C(c2c(O)n(C)c(=O)n(C)c2=O)CC1c1ccccc1 (configuration not stated)	-12%	?	·	10%	?	·
Cc1ccc(C)n1-c1ccc(N2CCOCC2)cc1	-15%	-73*	·	24%	?	·
CC(NC(=O)CSc1ncn[nH]1)c1ccc(Cl)cc1Cl (configuration not stated)	-10%	-61*	-7%	-23%	18%	-20%
Cn1c(-c2ccccc2)cccc1=O	11%	33	·	-1%	8%	·
O=c1ccn([C@@H]2O[C@H](COS(=O)(=O)O)[C@@H](O)[C@H]2O)c(=O)[nH]1	0%	-62*	i	·	-9%	-15%
COc1ccc(-c2cc(OC(=O)c3ccc(F)cc3)c3c(C)oc(C)c3c(=O)c2)cc1	·	·	·	35µM*	·	·
Cc1ccc(NC(=O)C2=COCCO2)cc1S(=O)(=O)N1CCOCC1	7%	-26	i	-4%	35%	0%
COc1ccc(/C=N/NC(N)=S)cc1	4%	13	6.3µM*	-1%	?	5.6µM*
CCN1CCN(C(=O)c2ccc3c(c2)N(Cc2ccccc2)C(=O)c2ccccc2S3(=O)=O)CC1	0%	8	-5%	-11%	-25%	-4%
O=C1/C(=N\S(=O)(=O)c2cccs2)C([n+]2cccc(Cc3ccccc3)c2)=C([O-])c2ccccc21	?	·	?	-1%	-77%	-27%
ClCCOCOCCCl	-23%	39	i	1%	-11%	-8%
O=C1Nc2ccccc2N=C(c2ccccc2)C1Br (configuration not stated)	14%	-24	-8%	40µM*	4%	-3%
Cc1ccc(C)c(C(=O)Cn2ncc(Cl)c(Cl)c2=O)c1	32µM*	-97*	-21%	50µM*	10µM*	?
Cc1ccc(-n2[nH]c(C)c(C=Nc3ccc4[nH]c(=O)[nH]c4c3)c2=O)cc1	32µM*	23	?	-13%	4%	?
O=C(NCc1ccccc1Cl)c1nnc(Cc2ccc(Cl)cc2)o1	-9%	1	-11%	7%	·	-10%
O=C1OC(c2ccccc2)=C/C1=C/c1cccs1	15%	26	-1%	-34%	50%	-2%
SMILES	FMDV inh	HCMV antiviral	VACV mCherry inh	Sm TGR inh	HCV inh	Vaccinia Venus
CNC(=S)N/N=C/c1cn(CCOc2cccc(OC)c2)c2ccccc12	-5%	202	4µM*	0%	10µM*	?
Cc1ccccc1NC(=O)C(=O)N/N=C/c1cccc(Br)c1	1%	-9	-10%	0%	13%	-11%
Cc1ccc(S(=O)(=O)N2CCNC(=O)C2)c(C)c1	9%	7	-21%	1%	14%	-18%
O=C(Nc1ccc2c3c(cccc13)CC2)c1cccc([N+](=O)[O-])c1	-16%	-61*	-18%	-5%	-10%	-6%
CCOC(=O)c1c(-c2ccc(F)cc2)csc1NC(=O)CCN1C(=O)c2ccccc2C1=O	-5%	13	-19%	0%	10%	2%
Cc1ccsc1/C=C1/NC(=O)N(Cc2ccc(F)cc2)C1=O	-8%	-25	i	·	-4%	-13%
O=C(c1cccnc1)c1cc2ccccc2[nH]1	3%	-6	-7%	-15%	27%	-2%
COc1ccc(CN(CCC(c2ccccc2)c2ccco2)C(=O)c2ccco2)cc1 (configuration not stated)	-19%	-2	i	35µM*	-22%	-7%
COC(CN(C(=O)CCl)C(C(=O)NC1CCCCC1)c1ccc(C)cc1)OC (configuration not stated)	?	-29	-4%	45µM*	-8%	-8%
CCC(=O)Nc1ccc(N2CCCCC2)c(C(=O)Nc2ccc(OC)cc2)c1	-5%	-81*	?	-10%	?	-22%
N#CC(c1ccc(Cl)cc1)c1ncc(C(F)(F)F)cc1Cl (configuration not stated)	4%	8	·	8%	3%	·
O=C(c1cn(-c2ccccc2)nc1-c1cccs1)N1CCN(c2ccccc2)CC1	4%	·	·	4%	7.1µM*	·
CCCc1nn2c(=O)cc(COC(=O)c3ccc(NC(=O)c4cccs4)cc3)nc2s1	-15%	-96*	-1%	2%	·	-18%
O=[N+]([O-])c1ccc(S(=O)(=O)N/N=C/c2ccco2)cc1	13%	19	·	-15%	16%	·
O=C(Nc1nc(-c2ccccn2)cs1)c1cc2ccccc2o1	5%	-39	-11%	-9%	?	-4%
C=CCOc1ccccc1CNCCc1ccc(S(N)(=O)=O)cc1	-18%	10	i	3%	7%	0%
O=C(NC(=S)Nc1ccccc1)c1cccs1	47%	-2	i	7.9µM*	1%	-8%

Assay outcomes as filed in PubChem BioAssay.
